Assay results reported in PubChem BioAssay (Tox21).
Active and inactive are the calls of the source. The call rests on the fitted dose curve; in most records, active means well fitted curve in the direction sought with a large enough effect in the repeat runs; inconclusive means weak or mixed curves; inactive means flat fitted curve, though single readings scatter.

test: qHTS assay to test for compound auto fluorescence at 535 nm (green) in HepG2 cells (AID 720675); settings: green autofluorescence 485/535 nm, 1 h; series mostly up to 91.3 µM
Source text: National Center for Advancing Translational Sciences [NCATS]
NIH Chemical Genomics Center [NCGC]
U.S. Environmental Protection Agency [EPA]
National Institutes of Environmental Health Sciences [NIEHS]
National Toxicology Program [NTP]
U.S. Food and Drug Administration [FDA]
Compound auto fluorescence often interferes with screening of the compound library against various biological targets and signaling pathways. Some of these compounds may have fluorophoric properties. Such properties may interfere with the assay outputs resulting in false positives and/or negatives. To decrease such complications and ensure the compound activities are relevant in terms of biological response, the Tox21 10K compound library was screened for auto fluorescence.
From the fluorophores used as reporter signals in our screening assays, the auto fluorescence equivalencies of compounds against three fluorophores have been evaluated: Triamterene, Fluorescein and Rose Bengal sodium for blue, green and red fluorescence, respectively. The fluorescence intensities were measured using Excitation/Emission wavelengths at 405/460nm, 485/535nm and 540/590nm for blue, green and red labels, respectively. This assay includes the green fluorescence data.
Tox21 Assay Protocol Summary:
2,000 HepG2 cells in 5 uL of culture medium (MEM containing 10% FBS) per well were dispensed into black wall/clear bottom 1536-well plates using a Multidrop Combi Dispenser (ThermoFisher Scientific, Waltham, MA). The assay plates were incubated overnight at 37 C to allow cell attachment to the well bottom, followed by the transfer of 23 nL compound or DMSO vehicle by a pintool work station (Kalypsys , San Diego, CA). After the assay plates were incubated for 1 hr at 37 C and 5% CO2, fluorescence intensities in the assay plates were measured by an Envision (PerkinElmer, Shelton, CT) plate reader using three labels for measuring blue, green and red fluorescence at […] 460, 535 and 590 nm respectively.

| Compound | outcome |
| --- | --- |
| CCOP(=O)(N=C1SCCS1)OCC | inactive |
| C(CCOCC1CO1)COCC1CO1 (stereo not given) | inactive |
| COC(=O)C1=CCCN(C)C1 | inactive |
| CC(=O)Nc1cc([As](=O)(O)O)ccc1O | inactive |
| O=C(O)c1ccc2[nH]cc(CCCCN3CC=C(c4ccccc4)CC3)c2c1 | inactive |
| Nc1n[nH]c(N)n1 | inactive |
| CCC1(c2ccccc2)C(=O)N=C(O)NC1=O (stereo not given) | inactive |
| COc1cc(C[C@@H](C)N)c(OC)cc1C | inactive |
| CCCSC(=O)Cl | inactive |
| CCN(Cc1ccc(Cl)nc1)/C(=C/[N+](=O)[O-])NC | inactive |
| CC(N)=S | inactive |
| CCOP(=S)(OCC)SCSc1ccc(Cl)cc1 | inactive |
| CC(CC(C#N)(c1ccccc1)c1ccccc1)N(C)C (stereo not given) | inactive |
| CC1(C(=O)Nc2ccc(O)c(Cl)c2Cl)CCCCC1 | inactive |
| CSc1ccc(C(=O)C(C)(C)N2CCOCC2)cc1 | inactive |
| CCN(CC)C(=O)[C@@H]1C=C2c3cccc4[nH]cc(c34)C[C@H]2N(C)C1 | inactive |
| ClCC(Cl)(Cl)Cl | inactive |
| ClCC(Cl)Cl | inactive |
| O=C(O)c1cccc(Cl)c1 | inactive |
| CCC/C(=N\OCC)C1=C(O)CC(CC(C)SCC)CC1=O (stereo not given) | inactive |

| Compound | outcome |
| --- | --- |
| CCc1cc2c(s1)-n1c(C)nnc1CN=C2c1ccccc1Cl | inactive |
| COC(=O)c1c(C(F)F)nc(C(F)(F)F)c(C2=NCCS2)c1CC(C)C | inactive |
| CC(Oc1ccc(Oc2ncc(C(F)(F)F)cc2Cl)cc1)C(=O)O (stereo not given) | inactive |
| CCOP(=S)(OCC)Oc1cc(-c2ccccc2)on1 | inactive |
| COc1cccc2c1cc([N+](=O)[O-])c1c(C(=O)O)cc3c(c12)OCO3 | inactive |
| O=NN1CCCCC1 | inactive |
| ClC(Cl)C(Cl)Cl | inactive |
| CC(C)CP(=S)(S)CC(C)C | inactive |
| CCS(=O)(=O)CCSP(=O)(OC)OC | inactive |
| C[N+](=O)[O-] | inactive |
| CCC1(c2ccccc2)C(=O)NC(=O)NC1=O | inactive |
| NC(=O)c1cc([N+](=O)[O-])cc([N+](=O)[O-])c1 | inactive |
| N#CC(Cl)(Cl)Cl | inactive |
| COc1cc(OC)nc(Sc2cccc(Cl)c2C(=O)O)n1 | inactive |
| CCNc1nc(NC(C)C)nc(OC)n1 | inactive |
| O=[N+]([O-])c1ccc2c3c(cccc13)CC2 | inactive |
| CCCCc1ccc(O)cc1 | inactive |
| COc1cc(OC)nc(NC(=O)NS(=O)(=O)c2ncccc2OCC(F)(F)F)n1 | inactive |
| CNC(=O)N(C)c1nc2ccccc2s1 | inactive |
| CCN(CC)CCOC(=O)C(C)(c1ccccc1)c1ccccc1 | inactive |
